# Assay results published in PubChem BioAssay (NCI).
# This is part of a sample that, as a whole, favours compounds with a hit. Of some 83,000 tested, about 20% had one in any assay.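 48-hour exposure, single concentration, 96-well plates; percent growth endpoint where 0 means no net growth. Active: below 10.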 Values without a mark were called inactive. Active and inactive are the calls of the source.
# System: HL-60(TB) leukemia
# Test: NCI-60 one-dose screen, 48 h (100 = growth as untreated, 0 = no growth, -100 = all killed)
# Conditions: 10 µM unless noted
row,SMILES,growth
1,N#Cc1ccc(-c2nn(-c3ccc(C(=O)O)cc3)cc2CNc2cc(Cl)cc(C(F)(F)F)c2)cc1,7.71% (active)
2,CC1(c2ccccc2)NC(=O)N(CC(=O)Nc2ccc(C(=O)/C=C/c3ccc(Br)cc3)cc2)C1=O (configuration not stated),20.8%
3,Cc1ccc(C(=O)C(c2c[nH]c3ccccc23)c2c[nH]c3ccccc23)cc1,17.2%
4,CC(=O)OC[C@@]1(C)C2CC[C@]3(C)C(CC=C4C5CC(C)(C)CC[C@]5(C(=O)Nc5ccc(C)cc5)CC[C@]43C)[C@@]2(C)C[C@@H](OC(C)=O)[C@@H]1OC(C)=O (some centres not stated),31.6%
5,CN1CCc2c(sc3ncnc(N/N=C/c4ccc5ccccc5c4)c23)C1,-14.6% (active)
6,O=C(/C=C/Nc1ccc(Cl)cc1)c1ccc2c(c1)Nc1ccccc1S2,92.7%
7,CN(C)c1nc(NCCNS(=O)(=O)c2ccc(C3=Nc4c(N)nc(N)nc4NC(c4ccccc4)C3)cc2)nc(Nc2ccc(F)cc2)n1 (configuration not stated),-6.76% (active)
8,CCCN(CCC)S(=O)(=O)c1ccc(C(=O)O)cc1.CCCN(CCC)S(=O)(=O)c1ccc(C(=O)O)cc1.[Cl][Pt+2][Cl].[NH2-].[NH2-],-2.97% (active)
9,Cc1nc(Nc2ccccn2)sc1C1=NNC(c2ccccc2F)C1 (configuration not stated),4.96% (active)
10,Cc1ccccc1[C@H]1C(C(=O)c2ccc(Cl)cc2)C2(N[C@@H]1c1ccccc1)C(=O)Nc1ccccc12 (some centres not stated),-18.1% (active)
11,C=CC(=O)Nc1ccc(C)c(Oc2ccc(Cl)cc2)c1,54%
12,Cc1ccc(-c2cc(-c3ccccc3)[nH]c(=O)c2C#N)cc1,86.9%
